Bioassay records (PubChem)
BoNT F protease: blocks Botulinum neurotoxin F light chain protease | actives 0.22% (n = 360,000) | Multiplex microsphere protease cleavage assay, flow cytometry | inhibition, % at 10 µM; in the data active means inhibition above about 35%, passing the limit was not always enough; inconclusive means no clear call, values can overlap the other calls; further: plate controls were buffer without enzyme for full effect and enzyme alone for no effect
Anthrax LF inh2: inhibitors of Bacillus anthracis lethal factor protease | actives 0.12% (n = 360,000) | P15917 | multiplex microsphere protease cleavage assay, LF | inhibition, % at 10 µM; further: plate controls were buffer without enzyme for full effect and enzyme alone for no effect
Target sequence (P15917 whole entry, looked up): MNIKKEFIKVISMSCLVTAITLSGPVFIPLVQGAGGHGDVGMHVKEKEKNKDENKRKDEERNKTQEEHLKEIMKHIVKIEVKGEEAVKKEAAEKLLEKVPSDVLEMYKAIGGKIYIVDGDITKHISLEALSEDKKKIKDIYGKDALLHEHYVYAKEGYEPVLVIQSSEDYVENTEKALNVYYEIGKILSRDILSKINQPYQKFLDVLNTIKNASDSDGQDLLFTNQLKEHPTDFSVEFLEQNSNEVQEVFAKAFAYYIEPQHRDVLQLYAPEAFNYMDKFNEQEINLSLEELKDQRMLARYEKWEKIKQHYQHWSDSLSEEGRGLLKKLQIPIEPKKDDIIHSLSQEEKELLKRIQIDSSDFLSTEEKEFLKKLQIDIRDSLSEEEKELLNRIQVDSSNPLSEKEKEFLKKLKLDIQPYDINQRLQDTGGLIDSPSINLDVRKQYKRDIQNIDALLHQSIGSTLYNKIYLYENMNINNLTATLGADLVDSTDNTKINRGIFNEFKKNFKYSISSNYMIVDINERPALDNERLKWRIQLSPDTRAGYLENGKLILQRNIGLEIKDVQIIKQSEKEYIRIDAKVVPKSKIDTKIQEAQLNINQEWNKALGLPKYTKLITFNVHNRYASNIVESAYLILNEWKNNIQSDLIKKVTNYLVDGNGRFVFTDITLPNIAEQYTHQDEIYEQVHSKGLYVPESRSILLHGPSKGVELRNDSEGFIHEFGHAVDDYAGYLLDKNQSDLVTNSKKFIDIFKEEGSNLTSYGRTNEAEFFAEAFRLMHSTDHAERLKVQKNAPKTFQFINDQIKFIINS
SSB-PriA inh: K. pneumoniae PriA-SSBct interaction inhibition; actives 0.6% (n = 430,000); AlphaScreen SSBct-PriA binding, biotinylated peptide; AID 1272365; inhibition, % at 33 µM; in the data active means inhibition mostly above about 37%, no sharp cut-off; inactive means mostly below about 20%;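 further: plate controls were negative control peptide for no effect and reference peptide for full effect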
Autofluor counter: counter-screen for toxin protease inhibitors: compound fluorescence | compound autofluorescence counterscreen, microsphere flow cytometry; stronger effect = higher value | fluorescence intensity (no concentration beside the values) | actives 3.1% (n = 360,000) | AID 624483; in the data active means fluorescence intensity above about 16000; inconclusive means no clear call, values can overlap the other calls
BoNT-A LC inh2: inhibitors of Botulinum neurotoxin A light chain protease. AID 588499. multiplex microsphere protease substrate cleavage, flow cytometry. actives 0.17% (n = 360,000). inhibition, % at 10 µM; further: plate controls were buffer without enzyme for full effect and enzyme alone for no effect
* hit, by the source's call; ? = inconclusive; . = no result shown; ! = not active in a repeat. This is a sample that favours compounds with a hit; in the whole collection about 3.1% have one here. Unless noted, no stated cut-off is given here; in the data, active means inhibition above about 30%; inconclusive means no clear call, values can overlap the other calls; inactive means below that.

SMILES	BoNT F protease	Anthrax LF inh2	SSB-PriA inh	Autofluor counter	BoNT-A LC inh2
COc1cccc2c1C(=O)c1c(O)c3c(c(O)c1C2=O)C[C@@](O)(C(C)=O)C[C@@H]3O[C@H]1C[C@H](N)[C@H](O)[C@H](C)O1	-24	-29	41	4571	1
CCc1ccc(C=NNC(=O)c2cc(-c3ccncc3)nc3ccccc23)s1	.	.	5	.	.
Cc1ccc(SCc2[nH]nc3c2C(c2ccco2)C(C#N)=C(N)O3)cc1 (stereo unspecified)	-9	1	-5	7792	0
CCCc1[nH]nc2c1C(c1cc(OC)ccc1F)C(C#N)=C(N)O2 (stereo unspecified)	4	-9	-2	18896*	4
COc1cc2cc(C(c3nnnn3C3CCCCC3)N(C)C3CCCCC3)c(=O)[nH]c2cc1OC (stereo unspecified)	4	2	-5	22356*	3
O=C(CN1C(=O)CCC1=O)NCc1cnn2ccccc12	.	.	-12	.	.
COc1cc(CNn2nnnc2N)cc(Br)c1OCC(=O)NC(C)(C)C	-8	3	-16	5781	-1
C=CCn1c(CCNC(=O)c2ccccc2F)nnc1SCc1nc2ccccc2c(=O)[nH]1	-4	-2	-10	24056*	-3
CCN1CCN(C(c2cccs2)C(C)NC(=O)CC(C)C)CC1 (stereo unspecified)	9	-2	-13	9515	0
O=C(N/N=C/c1ccc(Cl)cc1Cl)Nc1ccccc1	9	-13	.	20342*	6
CC(C)C1C(c2ccccc2)N(C)C(c2ccccc2)CC1(O)c1ccccc1 (stereo unspecified)	1	0	5	21931*	2
COCCCN1C(=O)c2ccc(C(=O)Nc3cccc(OC)c3)cc2C1=O	.	.	-4	.	.
Cc1ccc(-c2noc(-c3cccn(CC(=O)NCc4ccccc4Cl)c3=O)n2)cc1	.	.	4	.	.
NNC(=O)c1nc[nH]c1C(=O)Nc1ccccn1	-2	1	59*!	3364	-1
CCOC(=O)CSc1nnc2n(C3CCCCC3)c(=O)c3c4c(sc3n12)CCCC4	-2	-2	-4	23468*	0
CC(C)(CO)N=Cc1c(O)[nH]c2ccccc12	10	-2	-9	?	-1
O=C(CC12CC3CC(CC(C3)C1)C2)NCc1ccncc1	-3	-4	1	16408*	-1
Cc1cc(I)ccc1NC(=O)CSc1cccc2cccnc12	.	.	45	.	.
O=C(N1CCOCC1)N1CCN(C(c2ccccc2)c2ccccc2)CC1	1	-5	-6	21654*	1
CS(=O)(=O)N1CCN(c2ccc(-c3ccccn3)nn2)CC1	.	.	77*	.	.
Cc1ccc2c(c1)N(CC(=O)NCCc1c[nH]c3ccccc13)C(=O)CO2	-2	-3	8	23441*	-2
CC1(C)CC(=O)C2=C(C1)N(Cc1cccnc1)C(=O)C2(NC(=O)c1cccnc1)C(F)(F)F (stereo unspecified)	0	2	-11	9303	0
CS(=O)(=O)Nc1ccccc1C(=O)Nc1cc(Cl)cc(Cl)c1	-3	-2	-4	20510*	-2
CN=C1SC(CC(=O)Nc2cc(Cl)ccc2Cl)C(=O)N1C (stereo unspecified)	7	0	-7	21833*	2
COc1ccccc1NS(=O)(=O)c1cc(C(=O)N2CC(C)CC(C)C2)ccc1C (stereo unspecified)	2	0	4	22186*	?
SMILES	BoNT F protease	Anthrax LF inh2	SSB-PriA inh	Autofluor counter	BoNT-A LC inh2
O=C(Nc1ccccc1N1CCCCC1)c1cc(S(=O)(=O)N2CCOCC2)ccc1F	10	-5	47*	4518	0
NS(=O)(=O)c1ccc(CCNC(=O)C2CCCCN2S(=O)(=O)c2ccccc2)cc1 (stereo unspecified)	0	-17	-4	21340*	2
Cn1cccc1Cc1nnc(SCC(=O)N2CCN(c3ccccc3)CC2)n1-c1ccc(F)cc1	-3	-2	19	24052*	?
CCCN1CCCc2cc(CN(CCCN3CCOCC3)C(=O)Nc3ccc(OCC)cc3)ccc21	-14	-6	50	22682*	0
CCOC(=O)CSc1nc2ccccc2c(=O)n1CC1COc2ccccc2O1 (stereo unspecified)	-5	-5	-10	22016*	-3
Oc1ccc(F)c2cccnc12	1	0	81*	4845	-1
COc1cc(C(=O)OCC(=O)NCCC2=CCCCC2)cc(OC)c1OC	-8	-1	-4	5857	-2
CSc1ccc(-c2nnc(NC(=O)c3ccc(S(=O)(=O)N4CCOCC4)cc3)o2)cc1	.	.	-14	.	.
COCCCn1c(SCc2ccc(OC)cc2)nc2cc(OC)c(OC)cc2c1=N	-3	-2	0	23040*	-1
Cc1ccc(C2C(=C(O)c3ccc(Cl)cc3)C(=O)C(=O)N2CC2CCCO2)o1 (stereo unspecified)	.	.	-8	.	.
Cn1cccc(C(=O)N2CCCC(Cc3nc(C4CC4)no3)C2)c1=O (stereo unspecified)	.	.	-9	.	.
CC(C)NC(=O)c1ccc2c(=O)n(C3CCCC3)c(=S)[nH]c2c1	2	-5	-6	9824	0
Cc1cc(=O)[nH]c(-n2nc(C)cc2N)n1	.	.	96*	.	.
Cc1cc(C)nc(-n2nc(C(C)(C)C)cc2OCC(=O)N2CCc3ccccc32)n1	.	.	-7	.	.
CCCCn1c(=O)c2oc3ccccc3c2n(CC(=O)Nc2cccc(C(F)(F)F)c2)c1=O	.	.	-3	.	.
COc1ccc(-c2nsc(C(=O)N(c3ccc(F)cc3)C(C(=O)NC3CCCC3)c3ccc(OC)cc3)c2N)cc1 (stereo unspecified)	1	-3	-3	23904*	-1
Cc1ccc(S(=O)(=O)n2ccnc2)cc1	.	.	-3	.	.
O=S(=O)(Nc1ccc(Nc2ccc(-n3cccn3)nn2)cc1)c1cccc(Br)c1	.	.	28	.	.
O=C(Nc1nc2ccccc2s1)c1ccc(N2CCCCC2)c([N+](=O)[O-])c1	-2	-2	39*	2022	0
CCOc1ccc2c(C)cc(=O)oc2c1OCC	6	7	-10	2512	0
O=S(=O)(NCC1CCN(Cc2ccco2)CC1)c1ccccc1	.	.	-10	.	.
CCN=c1scc(-c2ccco2)n1N=Cc1ccc(OC)c(O)c1	.	.	10	.	.
COC(=O)c1sc2cccc(F)c2c1S(=O)(=O)NCc1cccnc1	.	.	52*	.	.
Cc1cc(NC(=O)NC2(C(F)(F)F)Oc3ccc(Cl)cc3O2)no1 (stereo unspecified)	0	-3	-16	16576*	-1
COc1ccccc1C(=O)NCCCN1CCCC1=O	7	-6	-8	20201*	5
SMILES	BoNT F protease	Anthrax LF inh2	SSB-PriA inh	Autofluor counter	BoNT-A LC inh2
COc1ccc(-c2nnc(SCC(=O)NCCc3ccccc3)o2)cc1	4	0	-2	2963	0
O=C(Nc1nnc(-c2cc(Cl)sc2Cl)o1)c1ccco1	.	.	6	.	.
CC1=NN(c2ccccc2)C(=O)C1=Cc1c(O)n(-c2ccc(F)c(Cl)c2)[nH]c1=O	.	.	18	.	.
COc1ccc(CN2CCC(C(=O)N3CCN(c4ccccc4F)CC3)CC2)cc1OC	-3	5	-3	9424	0
COc1ccc(-c2n[nH]c(=S)n2Cc2ccco2)cc1	-5	-2	-8	21139*	-3
CCc1ccc2c(c1)sc(=NC(=O)CCS(=O)(=O)c1ccccc1)n2C	.	.	4	.	.
Cc1cc2nc(-c3cccc(Br)c3)c(Cc3ccccc3)n2c(C)c1Br	-9	-2	.	6229	1
O=C(CSc1ccc(-c2ccc3c(c2)OCO3)nn1)Nc1ccc(F)cc1F	.	.	-10	.	.
CCCCn1c(SCC(=O)Nc2cc(C)on2)nc2ccccc2c1=O	-2	-1	-19	23871*	-2
COC(=O)C12CCC(C)(c3nc4ccccc4nc31)C2(C)C (stereo unspecified)	10	-9	-10	3265	0
CCOC(=O)c1c(-c2ccc(OC)cc2)csc1N	.	.	40*	.	.
COC(=O)c1ccc(NC(=O)CSc2nnc(C3CC(=O)N(c4ccc(C)cc4)C3)o2)cc1 (stereo unspecified)	.	.	3	.	.
c1ccc2cc(OCCOCCOc3ccc4ccccc4c3)ccc2c1	0	-5	-5	3258	0
